Reference: the supplement of paper PMC11732987, “Enantioselective OTUD7B fragment discovery through chemoproteomics screening and high-throughput optimisation” (Communications Chemistry, 2025)

What was measured:
Test in all cases: log2 ratio of Biotin-Ahx-Ub-VS probe labelling (fragment/DMSO); higher = less target engagement (more negative = stronger competition), active = hit call of the paper (q ≤ 0.05, log2 ratio ≤ -1)
Settings in all cases: compound concentration: 200 uM; treatment time: 3 h
[1] = biological target: T1, OTUD6B (UniProt Q8N6M0)
T1 sequence (whole entry): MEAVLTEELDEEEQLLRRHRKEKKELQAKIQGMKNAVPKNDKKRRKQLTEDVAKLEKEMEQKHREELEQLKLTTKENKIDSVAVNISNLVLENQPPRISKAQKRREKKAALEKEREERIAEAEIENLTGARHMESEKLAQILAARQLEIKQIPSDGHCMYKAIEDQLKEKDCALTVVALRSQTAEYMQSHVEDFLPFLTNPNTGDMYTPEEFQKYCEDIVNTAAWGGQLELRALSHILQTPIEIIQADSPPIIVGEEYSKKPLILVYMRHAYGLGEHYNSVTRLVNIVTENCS
How it was run: (§1)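 The table lists average log2 ratios of fragment over vehicle, from an unpaired t-test on global-median-normalised Spectronaut label-free quantities. Proteins with ≥2 unique peptides were used. Samples were HEK293T lysate (495 µg) treated in triplicate with fragment at 200 µM or vehicle for 3 h, then with Biotin-Ahx-Ub-VS (0.5 µM final) for 1 h, with labelled DUBs NeutrAvidin-enriched and run by diaPASEF LC-MS/MS.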

[2] = biological target: T2, OTUD7B (UniProt Q6GQQ9)
T2 sequence (whole entry): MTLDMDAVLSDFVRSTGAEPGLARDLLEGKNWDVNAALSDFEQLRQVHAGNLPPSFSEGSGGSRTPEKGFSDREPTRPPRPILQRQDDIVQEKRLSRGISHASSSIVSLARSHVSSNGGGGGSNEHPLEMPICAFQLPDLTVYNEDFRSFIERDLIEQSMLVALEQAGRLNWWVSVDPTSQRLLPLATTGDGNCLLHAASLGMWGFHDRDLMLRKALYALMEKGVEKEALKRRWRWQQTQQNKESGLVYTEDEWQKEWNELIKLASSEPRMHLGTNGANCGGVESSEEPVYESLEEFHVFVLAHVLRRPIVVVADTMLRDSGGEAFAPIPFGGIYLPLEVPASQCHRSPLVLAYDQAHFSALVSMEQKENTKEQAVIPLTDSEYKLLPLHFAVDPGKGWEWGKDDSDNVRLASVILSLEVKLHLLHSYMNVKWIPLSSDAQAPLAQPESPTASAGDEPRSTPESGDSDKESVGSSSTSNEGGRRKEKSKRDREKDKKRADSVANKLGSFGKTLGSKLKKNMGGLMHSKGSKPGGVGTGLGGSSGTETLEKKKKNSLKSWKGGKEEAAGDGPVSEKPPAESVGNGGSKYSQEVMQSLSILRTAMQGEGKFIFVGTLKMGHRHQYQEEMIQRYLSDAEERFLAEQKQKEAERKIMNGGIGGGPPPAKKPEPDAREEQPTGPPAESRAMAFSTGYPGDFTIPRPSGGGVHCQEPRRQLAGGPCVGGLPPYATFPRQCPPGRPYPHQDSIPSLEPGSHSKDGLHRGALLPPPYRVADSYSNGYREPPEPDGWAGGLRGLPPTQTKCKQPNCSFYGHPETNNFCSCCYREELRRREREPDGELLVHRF
How it was run: as §1

[3] = biological target: PRPF8 (UniProt Q6P2Q9)
How it was run: as §1

[4] = biological target: T3, PSMD7 (UniProt P51665)
T3 sequence (whole entry): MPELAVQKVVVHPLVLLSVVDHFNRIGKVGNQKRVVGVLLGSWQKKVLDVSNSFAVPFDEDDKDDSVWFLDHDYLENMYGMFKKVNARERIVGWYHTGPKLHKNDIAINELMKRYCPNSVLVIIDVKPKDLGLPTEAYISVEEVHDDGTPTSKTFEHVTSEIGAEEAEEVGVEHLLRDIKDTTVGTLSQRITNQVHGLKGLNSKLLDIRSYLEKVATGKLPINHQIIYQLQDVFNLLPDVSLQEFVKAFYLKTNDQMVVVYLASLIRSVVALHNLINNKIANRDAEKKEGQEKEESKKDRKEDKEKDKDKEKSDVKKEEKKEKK
How it was run: as §1

[5] = biological target: UCHL1 (UniProt P09936)
UCHL1, sequence (P09936 whole entry, looked up): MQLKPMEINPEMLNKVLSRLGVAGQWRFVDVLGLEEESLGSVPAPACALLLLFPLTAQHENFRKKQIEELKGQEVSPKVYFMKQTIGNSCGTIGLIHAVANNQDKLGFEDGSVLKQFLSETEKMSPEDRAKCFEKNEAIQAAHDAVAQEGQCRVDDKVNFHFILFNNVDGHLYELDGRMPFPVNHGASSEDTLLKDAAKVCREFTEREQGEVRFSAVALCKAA
How it was run: as §1

[6] = biological target: T4, UCHL3 (UniProt P15374)
T4 sequence (whole entry): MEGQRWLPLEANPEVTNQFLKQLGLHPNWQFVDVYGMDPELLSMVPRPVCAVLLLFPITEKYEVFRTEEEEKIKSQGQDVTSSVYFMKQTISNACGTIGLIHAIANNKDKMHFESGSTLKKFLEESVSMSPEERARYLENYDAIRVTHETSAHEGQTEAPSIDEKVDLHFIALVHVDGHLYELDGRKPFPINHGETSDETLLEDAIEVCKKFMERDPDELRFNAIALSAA
How it was run: as §1

[7] = biological target: T5, UCHL5 (UniProt Q9Y5K5)
T5 sequence (whole entry): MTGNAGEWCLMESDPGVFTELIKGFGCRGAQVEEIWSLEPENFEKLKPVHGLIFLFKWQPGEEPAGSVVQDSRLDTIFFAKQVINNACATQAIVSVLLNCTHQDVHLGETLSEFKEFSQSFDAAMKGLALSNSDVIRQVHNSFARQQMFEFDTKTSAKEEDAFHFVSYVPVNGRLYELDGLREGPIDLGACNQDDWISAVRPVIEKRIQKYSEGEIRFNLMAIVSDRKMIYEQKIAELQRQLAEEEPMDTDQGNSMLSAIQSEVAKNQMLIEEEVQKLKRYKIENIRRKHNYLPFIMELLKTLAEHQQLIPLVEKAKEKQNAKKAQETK
How it was run: as §1

[8] = biological target: USP10 (UniProt Q14694)
USP10, sequence (Q14694 whole entry): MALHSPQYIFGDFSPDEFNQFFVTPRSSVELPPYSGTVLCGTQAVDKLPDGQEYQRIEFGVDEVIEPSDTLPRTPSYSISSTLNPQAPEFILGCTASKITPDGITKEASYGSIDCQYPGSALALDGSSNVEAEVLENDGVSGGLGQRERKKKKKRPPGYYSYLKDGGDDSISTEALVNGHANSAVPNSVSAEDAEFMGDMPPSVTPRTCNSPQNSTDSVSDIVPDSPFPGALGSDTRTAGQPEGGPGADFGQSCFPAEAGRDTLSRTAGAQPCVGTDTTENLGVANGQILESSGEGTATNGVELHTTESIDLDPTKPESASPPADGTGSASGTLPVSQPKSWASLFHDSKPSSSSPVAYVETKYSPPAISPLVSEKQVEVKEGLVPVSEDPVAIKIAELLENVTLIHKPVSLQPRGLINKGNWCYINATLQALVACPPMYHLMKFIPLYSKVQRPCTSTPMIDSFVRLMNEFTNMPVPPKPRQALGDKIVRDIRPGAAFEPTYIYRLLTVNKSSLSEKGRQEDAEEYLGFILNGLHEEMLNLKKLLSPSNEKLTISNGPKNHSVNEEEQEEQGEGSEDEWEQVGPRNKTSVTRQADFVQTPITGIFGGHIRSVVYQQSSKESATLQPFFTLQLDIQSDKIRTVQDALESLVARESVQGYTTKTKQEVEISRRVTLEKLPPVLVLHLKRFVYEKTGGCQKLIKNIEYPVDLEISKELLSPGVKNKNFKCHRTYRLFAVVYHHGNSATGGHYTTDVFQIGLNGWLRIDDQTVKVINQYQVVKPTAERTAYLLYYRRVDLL
How it was run: as §1

[9] = biological target: T6, USP15 (UniProt Q9Y4E8)
T6 sequence (whole entry): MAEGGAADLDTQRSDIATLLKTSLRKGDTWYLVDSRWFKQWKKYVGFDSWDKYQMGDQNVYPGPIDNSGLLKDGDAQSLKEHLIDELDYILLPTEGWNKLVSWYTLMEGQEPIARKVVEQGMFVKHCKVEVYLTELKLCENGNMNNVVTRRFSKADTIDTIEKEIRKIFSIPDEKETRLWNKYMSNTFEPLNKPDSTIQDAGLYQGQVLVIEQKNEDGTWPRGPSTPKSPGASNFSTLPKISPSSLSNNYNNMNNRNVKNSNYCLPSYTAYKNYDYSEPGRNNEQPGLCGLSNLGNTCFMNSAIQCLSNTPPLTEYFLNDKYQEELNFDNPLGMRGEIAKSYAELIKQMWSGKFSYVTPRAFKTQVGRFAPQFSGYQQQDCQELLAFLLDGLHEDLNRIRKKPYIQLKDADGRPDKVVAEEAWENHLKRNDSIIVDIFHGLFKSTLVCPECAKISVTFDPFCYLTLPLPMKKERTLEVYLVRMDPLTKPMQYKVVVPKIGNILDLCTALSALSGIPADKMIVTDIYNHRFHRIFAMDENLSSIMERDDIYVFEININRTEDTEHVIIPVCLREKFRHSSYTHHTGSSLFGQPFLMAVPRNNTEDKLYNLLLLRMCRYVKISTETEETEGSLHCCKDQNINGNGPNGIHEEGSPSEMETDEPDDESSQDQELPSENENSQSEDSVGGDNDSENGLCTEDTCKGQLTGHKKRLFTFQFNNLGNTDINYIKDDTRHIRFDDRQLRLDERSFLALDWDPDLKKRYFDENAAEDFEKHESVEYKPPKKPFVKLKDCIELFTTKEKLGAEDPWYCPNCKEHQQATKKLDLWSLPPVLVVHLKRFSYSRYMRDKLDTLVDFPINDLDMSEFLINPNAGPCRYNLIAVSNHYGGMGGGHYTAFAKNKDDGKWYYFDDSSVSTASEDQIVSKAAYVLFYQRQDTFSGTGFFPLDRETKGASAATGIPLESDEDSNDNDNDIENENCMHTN
How it was run: as §1

[10] = biological target: USP16 (UniProt Q9Y5T5)
USP16, sequence (Q9Y5T5 whole entry, looked up): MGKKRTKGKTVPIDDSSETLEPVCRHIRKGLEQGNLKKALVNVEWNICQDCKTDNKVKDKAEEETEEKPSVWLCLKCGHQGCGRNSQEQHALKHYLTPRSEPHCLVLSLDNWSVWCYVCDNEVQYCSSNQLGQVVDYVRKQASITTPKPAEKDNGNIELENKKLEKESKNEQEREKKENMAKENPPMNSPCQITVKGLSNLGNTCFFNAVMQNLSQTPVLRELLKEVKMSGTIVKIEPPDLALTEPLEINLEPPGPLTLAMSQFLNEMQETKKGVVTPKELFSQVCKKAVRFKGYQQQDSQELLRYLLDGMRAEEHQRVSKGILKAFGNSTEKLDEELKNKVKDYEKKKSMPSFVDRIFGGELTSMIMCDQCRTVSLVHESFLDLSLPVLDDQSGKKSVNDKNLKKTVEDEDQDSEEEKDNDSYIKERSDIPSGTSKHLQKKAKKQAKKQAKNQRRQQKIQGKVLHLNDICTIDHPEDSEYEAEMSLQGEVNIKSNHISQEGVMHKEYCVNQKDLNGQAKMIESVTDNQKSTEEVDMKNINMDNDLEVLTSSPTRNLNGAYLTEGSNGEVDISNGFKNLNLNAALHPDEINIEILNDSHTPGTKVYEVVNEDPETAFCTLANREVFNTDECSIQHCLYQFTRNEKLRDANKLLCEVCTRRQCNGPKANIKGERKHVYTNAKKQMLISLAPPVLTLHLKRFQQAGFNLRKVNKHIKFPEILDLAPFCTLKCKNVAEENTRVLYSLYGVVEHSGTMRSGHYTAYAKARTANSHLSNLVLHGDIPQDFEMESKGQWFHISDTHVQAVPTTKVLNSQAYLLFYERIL
How it was run: as §1

Measured: log2 ratio of Biotin-Ahx-Ub-VS probe labelling

N#Cc1ccccc1N1CCN(C(=O)CCl)CC1
active: [5] -2.04
inactive: [1] -0.533 | [2] -0.626 | [3] -0.322 | [4] -0.0914 | [6] -0.341 | [7] -0.894 | [8] -0.051 | [9] -0.781 | [10] -0.37
